Experiment [1] can be described thus: NCI Yeast Anticancer Drug Screen. Data for the rad50 strain (AID 155).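 Also: 0% = growth of vehicle-only cultures of the same strain.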 The settings on record: S. cerevisiae rad50 strain growth inhibition; at 50.0 µM; hits give high values. Summed up: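 Inhibition values express reduced yeast growth in compound-treated cultures relative to vehicle-treated controls.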
Experiment [2] can be described thus: NCI Yeast Anticancer Drug Screen. Data for the mec2-1 strain (AID 157). As to conditions: S. cerevisiae mec2-1 strain, at 50.0 µM, hits give high values. Summed up: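 Yeast mec2-1 mutant treated with compound. Readout: growth inhibition vs vehicle controls.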
A short description of experiment [3]: NCI Yeast Anticancer Drug Screen. Data for the sgs1 mgt1 strain (AID 161).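 Also: 0% = growth of cultures given vehicle only.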 The settings on record: S. cerevisiae sgs1 mgt1 strain, at 50.0 µM, hits give high values. Put shortly: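 Read-out: growth inhibition vs vehicle controls. Cells: mutant yeast strain deficient in DNA damage repair.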
Experiment [4] is described as follows: NCI Yeast Anticancer Drug Screen. Data for the cln2 rad14 strain (AID 165).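 Also: 0% = growth equal to vehicle treated cultures.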 As to conditions: S. cerevisiae cln2 rad14 strain, at 50.0 µM, hits give high values. Summed up:
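cln2 rad14 yeast strain; compound exposure; growth inhibition read vs vehicle controls.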

Experiment [5] in a line: NCI Yeast Anticancer Drug Screen. Data for the bub3 strain (AID 167). The settings on record: S. cerevisiae bub3 mutant strain, at 50.0 µM, hits give high values. Summed up:
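Steps: expose the mutant yeast strain to compound; grow alongside vehicle-treated cultures; measure growth; express inhibition against the vehicle cultures.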

Experiment [6] can be described thus: NCI Yeast Anticancer Drug Screen. Data for the mlh1 rad18 strain (AID 175). As to conditions: S. cerevisiae mlh1 rad18 strain growth inhibition; at 50.0 µM; hits give high values. Put shortly:
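Yeast w/ defined DNA-repair lesions; compound exposure; growth vs vehicle controls → % inhibition.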

This is an account of results in PubChem BioAssay (NCI).

This is part of a sample that, as a whole, favours compounds with a hit. Of some 79,000 tested, about 15% had one in any assay. Unmarked numbers belong to inactive results. Activity calls are given as the source filed them. Rule as the data show it: active = growth inhibition above about 70%; inactive = the rest. Where a SMILES comes first, the peptide text is derived from it. The star is where a group is joined. Cbz = O=C(OCc1ccccc1)*

On to `CCOc1cccc(N)c1`, for which the growth inhibition is -69.2% in experiment [1]; -20.7% in experiment [2]; -55.5% in experiment [3]; -51% in experiment [4]; -41.7% in experiment [5]; -80.2% in experiment [6].

As to `CN(CCO)CC(O)Cn1cnc2c(N)ncnc21` (stereo unspecified), the growth inhibition in experiment [1] was -12.5%; in experiment [2], -17.8%; in experiment [3] it was -31.5%; in experiment [4] it was 10.7%; in experiment [5], -19.4%; in experiment [6], 19.8%.

In the case of `N#Cc1sc2c(c1OC(=O)c1ccc(C(F)(F)F)cc1)c(=O)n(-c1ccccc1)c(=S)n2-c1ccccc1`, the growth inhibition was -11.9% in experiment [1]; 0.9% in experiment [2]; 1.05% in experiment [3]; 0.8% in experiment [4]; -6.2% in experiment [5]; 3.05% in experiment [6].

`Nc1c(Cl)ncnc1NCCCCCCCCCCCCNc1ncnc(Cl)c1N`: the growth inhibition was -6.4% in experiment [1]; 1.75% in experiment [2]; 26.1% in experiment [3]; -8.95% in experiment [4]; -9.7% in experiment [5]; 1.85% in experiment [6].

For the molecule `O=C1C=C(c2ccccc2)Sc2ccccc2N1`, the growth inhibition in experiment [1] was 25.9%; in experiment [2] it was 34.5%; in experiment [3] it was 19.1%; in experiment [4], -1.4%; in experiment [5] it was 26.1%; in experiment [6], 53.2%.

With `CCCCNC(=O)c1cccc(OC)c1OC`, the growth inhibition in experiment [1] is 2.25%; in experiment [2], -1.55%; in experiment [3], 4.3%; in experiment [4], 2.35%; in experiment [5] it was -5.65%; in experiment [6] it was 3.45%.

`CCOC(=O)C1=C(C(=O)c2ccc(C)cc2)C(c2ccc([N+](=O)[O-])cc2)C(C(=O)c2ccc(C)cc2)=C(C(=O)OCC)N1`: the growth inhibition in experiment [1] is -27.3%; in experiment [2], -18.2%; in experiment [3] it was -8.9%; in experiment [4], -12.4%; in experiment [5] it was -14.9%; in experiment [6] it was -11.7%.

As for `CCCCS(=O)CC(CO)NC(=O)/C=C/c1c(C)[nH]c(=O)[nH]c1=O` (stereo unspecified), the growth inhibition was 12.9% in experiment [1]; 22.8% in experiment [2]; 12.8% in experiment [3]; 22.1% in experiment [4]; -3.25% in experiment [5]; 33.9% in experiment [6].

Turning to `COc1ccc(SC/C(=N\NOS(=O)(=O)c2ccc(C)cc2)c2ccccc2)cc1`, the growth inhibition in experiment [1] was 85.1% (active); in experiment [2], 34.1%; in experiment [3], 93.3% (active); in experiment [4], 61%; in experiment [5], 61%; in experiment [6] it was 87.7% (active).

For `O=[N+]([O-])C1C2CCC(C2)C1c1ccccc1` (stereo unspecified), the growth inhibition is 9.55% in experiment [1]; -3.75% in experiment [2]; -0.55% in experiment [3]; -2.05% in experiment [4]; 14.9% in experiment [5]; -0.2% in experiment [6].

Take `CC(NC(=O)C(Cc1ccc(O)cc1)NC(=O)C(C)NC(=O)OCc1ccccc1)C(=O)O` (stereo not drawn) (Cbz-Ala-Tyr-Ala-OH; configuration not given here): the growth inhibition was 12.2% in experiment [1]; 13.3% in experiment [2]; 13.7% in experiment [3]; -4.25% in experiment [4]; -5.8% in experiment [5]; 16.9% in experiment [6].

Turning to `CCCCC1(CN(C)C)C(=O)N(C)C(=O)N(C2CCCCC2)C1=O` (stereo unspecified), the growth inhibition in experiment [1] was 9.15%; in experiment [2] it was 10.2%; in experiment [3], 1.4%; in experiment [4], 21.9%; in experiment [5] it was -4.2%; in experiment [6] it was 9.6%.

Take `Cn1c(=O)c2ncn(CC(O)COc3ccccc3)c2n(C)c1=O` (stereo unspecified): the growth inhibition is 2.15% in experiment [1]; 3.1% in experiment [2]; 11.8% in experiment [3]; -2.8% in experiment [4]; 25.9% in experiment [5]; 16.3% in experiment [6].

In the case of `CCn1c(=O)c2c3ccc(OC(C)=O)cc3[nH]c2c2ccc(OC(C)=O)cc21`, the growth inhibition is -17.9% in experiment [1]; -30.5% in experiment [2]; -10.9% in experiment [3]; 9.35% in experiment [4]; 4% in experiment [5]; -21.6% in experiment [6].

Turning to `COC(=O)CC(c1ccc2c(c1)OCO2)N1CCOCC1` (stereo unspecified), the growth inhibition in experiment [1] was -6.3%; in experiment [2], 31.3%; in experiment [3], 19.5%; in experiment [4], -6.1%; in experiment [5], 21.2%; in experiment [6], 42.9%.

With `CC(=O)OC1(C)N=NC2(CCCCC2)O1` (stereo unspecified), the growth inhibition in experiment [1] was 3.45%; in experiment [2], -22.4%; in experiment [3], -37.1%; in experiment [4], 7.5%; in experiment [5] it was -12.1%; in experiment [6], -12.3%.

For `Cc1ccc(C)c2c3c(sc12)CCCC3`, the growth inhibition is -7.85% in experiment [1]; -5.4% in experiment [2]; -7.15% in experiment [3]; -17.2% in experiment [4]; 0.45% in experiment [5]; 2.95% in experiment [6].

`CCCCc1ccncc1`: the growth inhibition in experiment [1] is 5.3%; in experiment [2], 4.55%; in experiment [3], 18.6%; in experiment [4], -25.9%; in experiment [5], 8.55%; in experiment [6], 19.6%.

Consider `O=C(O)C1Cc2c([nH]c3ccccc23)C=N1` (stereo unspecified), for which the growth inhibition in experiment [1] is 27.9%; in experiment [2] it was 11.9%; in experiment [3], -2.3%; in experiment [4], 22.2%; in experiment [5] it was 16.4%; in experiment [6], 33.8%.

Turning to `[N-]=[N+]=Nc1ccnc2cc(C(F)(F)F)ccc12`, the growth inhibition in experiment [1] is -31.5%; in experiment [2] it was 3.35%; in experiment [3] it was -2.25%; in experiment [4], -36.7%; in experiment [5], 4.45%; in experiment [6], 11.1%.

With `NC(=S)N=Nc1c(O)[nH]c2ccccc12`, the growth inhibition is 12.8% in experiment [1]; -9.8% in experiment [2]; -5.9% in experiment [3]; 4.85% in experiment [4]; 9.95% in experiment [5]; 6.55% in experiment [6].
